# In PubChem BioAssay (Tox21):
# Unmarked numbers belong to inactive results. Results filed as inconclusive are left out. Where a call stands in place of a potency, no number is given. Activity calls are given as the source filed them. Unless noted, calls come from the whole dose curve; as a rule, active = well fitted curve in the direction sought with a large enough effect in the repeat runs; inconclusive = weak or mixed curves; inactive = no such curve, though single readings can be large; an effect the other way counts as inactive or inconclusive.
# Legend:
# [1] = qHTS assay to identify small molecule antagonists of the estrogen receptor alpha (ER-alpha) signaling pathway using the BG1 cell line in the presence of 0.1 nM 17-beta-estradiol - cell viability counter screen (AID 1259241); note: nearly all actives have a fitted effect of over 40% in size
# Procedure, shortened: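 Cells were plated and left 24 hr, compounds in DMSO were pinned in, 17beta-estradiol was added to 0.1 nM final, and after 22 hr CellTiter-Fluor reagent was added for 30 min before fluorescence was read.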
# [2] = qHTS assay to identify small molecule antagonists of the androgen receptor (AR) signaling pathway using the MDA cell line in the presence of 0.5 nM R1881 - cell viability counter screen (AID 1259242); note: nearly all actives have a fitted effect of over 45% in size
# Procedure, shortened: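 qHTS format. MDA-kb2 (MMTV-luc, AR/GR responsive) + cpd + 0.5 nM R1881 final, 16 hr 37C/0% CO2 → CellTiter-Fluor 30 min → fluorescence intensity.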
# [3] = target: Estrogen receptor (Homo sapiens) (UniProt P03372); assay: qHTS assay to identify small molecule antagonists of the estrogen receptor alpha (ER-alpha) signaling pathway using the BG1 cell line in the presence of 0.1 nM 17-beta-estradiol (AID 1259244); note: nearly all actives have a fitted effect of over 50% in size
# Chain of Estrogen receptor (Homo sapiens) (P03372 whole entry, looked up): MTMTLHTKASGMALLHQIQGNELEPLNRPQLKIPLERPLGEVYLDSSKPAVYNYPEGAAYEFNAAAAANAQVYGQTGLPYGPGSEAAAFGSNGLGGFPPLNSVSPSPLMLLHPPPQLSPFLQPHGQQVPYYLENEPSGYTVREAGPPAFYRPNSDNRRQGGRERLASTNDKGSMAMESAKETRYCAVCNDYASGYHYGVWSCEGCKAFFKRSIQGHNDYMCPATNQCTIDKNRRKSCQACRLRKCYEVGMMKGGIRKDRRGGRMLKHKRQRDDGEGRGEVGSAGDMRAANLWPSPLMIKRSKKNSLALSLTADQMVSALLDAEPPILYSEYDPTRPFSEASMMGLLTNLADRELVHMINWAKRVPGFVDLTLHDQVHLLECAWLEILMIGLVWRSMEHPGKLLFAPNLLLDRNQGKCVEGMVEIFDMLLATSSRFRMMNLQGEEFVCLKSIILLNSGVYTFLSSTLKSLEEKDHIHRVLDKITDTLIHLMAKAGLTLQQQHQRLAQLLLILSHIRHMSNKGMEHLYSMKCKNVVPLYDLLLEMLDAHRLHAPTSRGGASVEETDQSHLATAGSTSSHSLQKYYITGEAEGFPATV
# Procedure, shortened: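 Reporter is a stably transfected luciferase under four estrogen responsive elements in VM7Luc4E2 cells expressing native full-length ER-alpha; inhibition of 0.1 nM (final) 17beta-estradiol-driven signal over 22 h is read by luminescence.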
# [4] = qHTS assay to identify small molecule HDAC inhibitors (AID 1259364);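 note: wild-type HCT-116 cells with endogenous class I/II HDAC activity; top concentration of the series differs between compounds; nearly all actives have a fitted effect of over 45% in size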
# Procedure, shortened: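 Quantitative high-throughput format: overnight-seeded HCT-116 cells got compounds for 2 hr at 37C; HDAC-Glo I/II reagent added, 30 min RT, luminescence measured.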
# [5] = qHTS assay to identify small molecule HDAC inhibitors - cell viability counter screen (AID 1259365); note: series mostly up to about 92 µM; nearly all actives have a fitted effect of over 50% in size
# Procedure, shortened: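 Counter screen in wild-type HCT-116 cells: compounds dissolved in DMSO are pin-transferred onto overnight-plated cells and left 2hr at 37C. ATP-based CellTiter-Glo luminescence then measures viable cells.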
# [6] = qHTS assay to identify small molecule agonists of the sonic hedgehog signaling (Shh) pathway - cell viability counter screen (AID 1259366); note: nearly all actives have a fitted effect of over 50% in size
# Procedure, shortened: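 Cells are plated at 2,000 per well and left 4hr at 37C, 5% CO2 before compound addition. After 23hr of treatment, CellTiter-Fluor reagent is added for 1hr at 37C and fluorescence is measured.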
# [7] = qHTS assay to identify small molecule antagonists of the sonic hedgehog signaling (Shh) pathway - cell viability counter screen (AID 1259367); note: nearly all actives have a fitted effect of over 55% in size
# Procedure, shortened: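 Fluorescence read-out (CellTiter-Fluor, 1 hr at 37C) taken after 23 hr compound treatment of 3T3 Gli1-Luc cells stimulated with conditioned medium. Cells were seeded at 2,000 per well and pre-incubated 4 hr.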
# [8] = qHTS assay to identify small molecule agonists of the sonic hedgehog signaling (Shh) pathway (AID 1259368; calls by dose curve;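 note: NIH/3T3-derived 3T3Gli1-Luc cells carrying a stable Gli1-driven firefly luciferase reporter; series mostly up to about 92 µM; nearly all actives have a fitted effect of over 15% in size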)
# Procedure, shortened: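 Quantitative high-throughput format using a Gli1-driven firefly luciferase reporter line derived from NIH/3T3 cells. After a 24 hr compound treatment at 37 C and 5% CO2, luminescence reported Gli1 response element activity.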
# [9] = qHTS assay to identify small molecule antagonists of the sonic hedgehog signaling (Shh) pathway (AID 1259369; calls by dose curve; note: nearly all actives have a fitted effect of over 45% in size; note: potency is the fitted concentration of half-maximal effect)
# Procedure, shortened: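 Stable Gli1-Luc reporter NIH/3T3 clone; quantitative HTS in stimulated mode with conditioned medium. Luminescence measured after 24hr compound treatment at 37 C.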
# [10] = target: Estrogen receptor beta (Homo sapiens) (UniProt Q92731); assay: qHTS assay to identify small molecule agonists of the estrogen receptor beta (ER-beta) signaling pathway (AID 1259377; active = well fitted activation curve with a large enough effect in the signal ratio in the repeat runs, not every such curve was filed as active; the % refers to the signal ratio)
# Chain of Estrogen receptor beta (Homo sapiens) (Q92731 whole entry, looked up, the tested form may be a part): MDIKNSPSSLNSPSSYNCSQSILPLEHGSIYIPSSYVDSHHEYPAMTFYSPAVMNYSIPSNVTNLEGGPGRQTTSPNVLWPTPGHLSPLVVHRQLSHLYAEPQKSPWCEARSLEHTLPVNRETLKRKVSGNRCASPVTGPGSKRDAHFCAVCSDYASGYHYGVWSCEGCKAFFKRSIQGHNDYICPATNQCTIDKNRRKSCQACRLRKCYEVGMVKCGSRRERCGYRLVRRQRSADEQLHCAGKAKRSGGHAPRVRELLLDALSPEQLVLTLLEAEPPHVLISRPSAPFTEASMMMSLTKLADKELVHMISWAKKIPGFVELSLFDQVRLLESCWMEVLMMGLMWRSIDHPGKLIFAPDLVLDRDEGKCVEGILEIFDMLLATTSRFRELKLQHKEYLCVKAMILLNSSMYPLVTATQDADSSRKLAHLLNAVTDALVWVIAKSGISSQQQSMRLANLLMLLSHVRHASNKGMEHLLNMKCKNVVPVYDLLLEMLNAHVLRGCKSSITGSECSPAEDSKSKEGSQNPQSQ
# Procedure, shortened: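 Agonist mode cell assay in GripTite HEK293T cells expressing an ER-beta fusion that drives beta-lactamase from an Upstream Activator Sequence; 16 hr compound exposure at 37C, then 2 h LiveBLAzer B/G FRET substrate at room temperature, fluorescence read-out.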
# [11] = target: Estrogen receptor beta (Homo sapiens) (UniProt Q92731); assay: qHTS assay to identify small molecule antagonists of the estrogen receptor beta (ER-beta) signaling pathway (AID 1259378; active = well fitted inhibition curve with a large enough effect in the signal ratio in the repeat runs, not every such curve was filed as active; the % refers to the signal ratio)
# Procedure, shortened: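 ER-beta-UAS-bla HEK293T cells in 2% charcoal-stripped FBS medium treated with compound plus 1nM final 17-beta-estradiol for 16 hr at 37C. Beta-lactamase reporter read by FRET substrate fluorescence after 2 hours at room temperature.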
# [12] = qHTS assay to identify small molecule agonists of the androgen receptor (AR) signaling pathway in the presence of an antagonist - cell viability counter screen (AID 1259379);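 note: MDA-kb2 human breast cancer cells carrying an MMTV luciferase reporter; series mostly up to about 92 µM; nearly all actives have a fitted effect of over 25% in size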
# Procedure, shortened: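 Nilutamide-containing (3.0uM final) MDA-kb2 cultures, 3,000 cells/well, were treated with compounds across 15 concentrations. After 16 hr at 37C with no CO2, cell viability was determined by CellTiter-Fluor fluorescence in the luciferase assay wells.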
# [13] = qHTS assay to identify small molecule agonists of the estrogen receptor beta (ER-beta) signaling pathway - cell viability counter screen (AID 1259380); note: nearly all actives have a fitted effect of over 30% in size
# Procedure, shortened: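 Steps: plate ER-beta-UAS-bla HEK293T cells, rest 6 hr; add compounds in DMSO; incubate 16 hr at 37C, 5% CO2; add FRET substrate 2 hr; add CellTiter-Glo, wait 30 min at room temperature; read luminescence.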
# [14] = qHTS assay to identify small molecule antagonists of the estrogen receptor beta (ER-beta) signaling pathway - cell viability counter screen (AID 1259382); note: series mostly up to about 92 µM; nearly all actives have a fitted effect of over 55% in size
# Procedure, shortened: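 Viability is scored by CellTiter-Glo luminescence (30 min, room temperature) in ER-beta-UAS-bla HEK293T wells already read for reporter fluorescence. Compound exposure lasts 16 hr at 37C alongside 1nM 17-beta-estradiol in charcoal-stripped serum medium.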
# [15] = target: Estrogen receptor (Homo sapiens) (UniProt P03372); assay: qHTS assay to identify small molecule agonists of the estrogen receptor alpha (ER-alpha) signaling pathway in the presence of an antagonist (AID 1259383; calls by dose curve; note: top concentration of the series differs between compounds; nearly all actives have a fitted effect of over 15% in size)
# Procedure, shortened: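 Readout was ERE-driven luciferase luminescence in VM7Luc4E2 cells, which express full-length ER-alpha endogenously. Compounds were tested at 15 concentrations for 22hr alongside 10.0nM ICI-182,780 (final concentration).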
# [16] = qHTS assay to identify small molecule agonists or antagonists of the thyroid stimulating hormone receptor (TSHR) signaling pathway - wild type cell line counter screen (AID 1259384; calls by dose curve)
# Procedure, shortened: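 Wild-type Hek293 cells, 800/well, 18 h at 37C, then compound with Ro20-1724 for 30 min RT. cAMP by HTRF (cAMP-d2/anti-cAMP cryptate), 1 h RT, fluorescence read. 15 concentrations, triplicates.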
# [17] = target: Thyrotropin receptor (Homo sapiens) (UniProt P16473); assay: qHTS assay to identify small molecule antagonists of the thyroid stimulating hormone receptor (TSHR) signaling pathway (AID 1259385; calls by dose curve; note: nearly all actives have a fitted effect of over 20% in size)
# Chain of Thyrotropin receptor (Homo sapiens) (P16473 whole entry, looked up): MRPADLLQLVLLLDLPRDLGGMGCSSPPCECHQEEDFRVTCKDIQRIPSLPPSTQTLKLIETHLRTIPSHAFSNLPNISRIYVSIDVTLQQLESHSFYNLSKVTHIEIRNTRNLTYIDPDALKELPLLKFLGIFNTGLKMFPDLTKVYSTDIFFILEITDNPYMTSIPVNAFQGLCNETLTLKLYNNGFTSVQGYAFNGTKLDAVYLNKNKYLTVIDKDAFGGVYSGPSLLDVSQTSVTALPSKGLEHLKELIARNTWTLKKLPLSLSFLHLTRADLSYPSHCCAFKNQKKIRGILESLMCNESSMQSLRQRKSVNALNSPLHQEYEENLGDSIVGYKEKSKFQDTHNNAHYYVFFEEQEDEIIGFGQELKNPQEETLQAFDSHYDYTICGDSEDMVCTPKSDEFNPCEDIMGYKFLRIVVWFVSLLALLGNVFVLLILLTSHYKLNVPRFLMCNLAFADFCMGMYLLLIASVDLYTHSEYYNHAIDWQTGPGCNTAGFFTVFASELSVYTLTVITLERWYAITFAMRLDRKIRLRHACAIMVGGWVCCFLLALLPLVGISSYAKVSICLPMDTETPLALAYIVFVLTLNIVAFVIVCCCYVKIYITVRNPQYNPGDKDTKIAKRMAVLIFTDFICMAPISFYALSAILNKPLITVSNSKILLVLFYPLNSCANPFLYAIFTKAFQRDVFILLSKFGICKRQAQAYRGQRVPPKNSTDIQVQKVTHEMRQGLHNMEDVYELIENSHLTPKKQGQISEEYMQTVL
# Procedure, shortened: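 TSHR-HEK293 cells (800/well) plated 18 h, then compounds with Ro20-1724 and TSH at 1.5 ng/mL final, 30 min at room temperature. cAMP quantified by HTRF (cAMP-d2/anti-cAMP-cryptate, 1 h); 15 concentrations in triplicate.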
# [18] = qHTS assay to identify small molecule phospholipidosis (PLD) inducers (AID 1259344; active = well fitted curve in the direction sought with a large enough effect; an effect the other way counts as inactive or inconclusive)
# Procedure, shortened: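 Read-out is LipidTOX Red fluorescence (ex 595/em 615) imaged in HepG2 cells after 24 h compound exposure at 37 C, with Hoechst nuclear counterstain (ex 352/em 461) allowing per-cell normalisation.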
smiles,measurement,setting,value
CCOC(=O)C(Cl)Cc1cc(-n2nc(C)n(C(F)F)c2=O)c(F)cc1Cl (stereo not given),outcome,[1],inactive
same,Potency,[2],inactive
same,Potency,[3],inactive
same,Potency,[4],inactive
same,outcome,[5],inactive
same,Potency,[6],inactive
same,Potency,[7],inactive
same,outcome,[8],inactive
same,Potency,[9],inactive
same,Potency,[10],inactive
same,outcome,[11],inactive
same,Potency,[12],inactive
same,Potency,[13],inactive
same,Potency,[14],inactive
same,Potency,[15],inactive
same,outcome,[16],inactive
same,outcome,[17],inactive
CC[C@@H](CO)NC(=O)[C@@H]1C=C2c3cccc4c3c(cn4C)C[C@H]2N(C)C1,outcome,[1],inactive
same,Potency,[2],inactive
same,Potency,[3],inactive
same,Potency,[18],inactive
same,Potency,[4],inactive
same,Potency,[6],inactive
same,Potency,[7],inactive
same,outcome,[8],inactive
same,Potency,[9],inactive
same,outcome,[11],inactive
same,Potency,[12],inactive
same,Potency,[13],inactive
same,Potency,[14],inactive
same,Potency,[15],inactive
C=C1C[C@@H]2[C@H](CC[C@]3(C)C(=O)CC[C@@H]23)[C@@]2(C)C=CC(=O)C=C12,outcome,[1],inactive
same,Potency,[2],inactive
same,Potency,[3],inactive
same,Potency,[18],inactive
same,Potency,[4],inactive
same,outcome,[5],inactive
same,Potency,[6],inactive
same,Potency,[7],inactive
same,outcome,[8],inactive
same,Potency,[9],6.68 µM (active)
same,Potency,[10],inactive
same,outcome,[11],inactive
same,Potency,[12],inactive
same,Potency,[13],inactive
same,Potency,[14],inactive
same,Potency,[15],inactive
same,outcome,[16],inactive
same,outcome,[17],inactive
CCC(C(N)=O)N1CCCC1=O (stereo not given),outcome,[1],inactive
same,Potency,[2],inactive
same,Potency,[3],inactive
same,Potency,[18],inactive
same,Potency,[4],inactive
same,outcome,[5],inactive
same,Potency,[6],inactive
same,Potency,[9],inactive
same,outcome,[11],inactive
same,Potency,[12],inactive
same,Potency,[13],inactive
same,Potency,[14],inactive
same,Potency,[15],inactive
same,outcome,[16],inactive
same,outcome,[17],inactive
ClCC1CO1 (stereo not given),outcome,[1],inactive
same,Potency,[2],inactive
same,Potency,[3],inactive
same,Potency,[18],inactive
same,Potency,[4],inactive
same,outcome,[5],inactive
same,Potency,[6],inactive
same,Potency,[7],inactive
same,outcome,[8],inactive
same,Potency,[13],inactive
same,Potency,[14],inactive
same,Potency,[15],inactive
same,outcome,[16],inactive
same,outcome,[17],inactive
COP(=O)(OC)O/C(C)=C/C(=O)N(C)C,outcome,[1],inactive
same,Potency,[2],inactive
same,Potency,[3],inactive
same,Potency,[4],inactive
same,outcome,[5],inactive
same,Potency,[6],inactive
same,Potency,[7],inactive
same,outcome,[8],inactive
same,Potency,[9],inactive
same,outcome,[11],inactive
same,Potency,[12],inactive
same,Potency,[14],inactive
same,Potency,[15],inactive
same,outcome,[16],inactive
same,outcome,[17],inactive
CCC1(CC)C(=O)C=CNC1=O,outcome,[1],inactive
same,Potency,[2],inactive
same,Potency,[3],inactive
same,Potency,[4],inactive
same,outcome,[5],inactive
same,Potency,[6],inactive
same,Potency,[7],inactive
same,outcome,[8],inactive
same,Potency,[9],inactive
same,Potency,[10],inactive
same,Potency,[12],inactive
same,Potency,[13],inactive
same,Potency,[14],inactive
same,Potency,[15],inactive
same,outcome,[16],inactive
same,outcome,[17],inactive
O=C(CCl)NCO,outcome,[1],inactive
same,Potency,[2],inactive
same,Potency,[3],inactive
same,Potency,[4],inactive
same,outcome,[5],inactive
same,Potency,[6],inactive
same,Potency,[7],inactive
same,outcome,[8],inactive
same,Potency,[9],inactive
same,Potency,[13],inactive
same,Potency,[14],inactive
same,Potency,[15],inactive
same,outcome,[16],inactive
same,outcome,[17],inactive
O=CCCl,outcome,[1],inactive
same,Potency,[2],inactive
same,Potency,[3],inactive
same,Potency,[4],inactive
same,outcome,[5],inactive
same,Potency,[6],inactive
same,Potency,[7],inactive
same,outcome,[8],inactive
same,Potency,[9],inactive
same,outcome,[11],inactive
same,Potency,[14],inactive
same,Potency,[15],inactive
same,outcome,[16],inactive
same,outcome,[17],inactive
CCCCCCC(=O)CCCCCC/C=C/C[C@@H](O)[C@H](O)[C@@](N)(CO)C(=O)O,"activity change, negative = cytotoxicity",[1],7.82% [at 19 µM]
same,"viability change, negative = cytotoxic",[2],8.38% [at 19 µM]
same,"activity change, negative = inhibition",[3],5.03% [at 19 µM]
same,"activity change, negative = inhibition",[4],6.81% [at 19 µM]
same,"activity change, negative = cytotoxicity",[5],-0.234% [at 19 µM]
same,"viability change, negative = cytotoxic",[6],4.09% [at 19 µM]
same,"viability change, negative = cytotoxic",[7],-0.502% [at 19 µM]
same,activity change,[8],-0.137% [at 18.9 µM]
same,"activity change, negative = inhibition",[9],34.1% [at 19 µM]
same,"activity change, negative = cytotoxicity",[12],2.63% [at 19 µM]
same,"activity change, negative = cytotoxicity",[13],-0.265% [at 19 µM]
same,"activity change, negative = cytotoxicity",[14],5.36% [at 19 µM]
same,cAMP activity change,[16],0.106% [at 18.9 µM]
same,"activity change, negative = inhibition",[17],-2.59% [at 19 µM]
CCCCOC(C)=O,outcome,[1],inactive
same,Potency,[2],inactive
same,Potency,[3],inactive
same,Potency,[4],inactive
same,outcome,[5],inactive
same,Potency,[6],inactive
same,Potency,[7],inactive
same,outcome,[8],inactive
same,Potency,[9],inactive
same,Potency,[12],inactive
same,Potency,[13],inactive
same,Potency,[14],inactive
same,Potency,[15],inactive
same,outcome,[16],inactive
same,outcome,[17],inactive
COC(=O)c1ccccc1CS(=O)(=O)NC(=O)Nc1nc(OC)cc(OC)n1,outcome,[1],inactive
same,Potency,[2],inactive
same,Potency,[3],inactive
same,Potency,[4],inactive
same,outcome,[5],inactive
same,Potency,[6],inactive
same,Potency,[7],inactive
same,outcome,[8],inactive
same,outcome,[11],inactive
same,Potency,[12],inactive
same,Potency,[13],inactive
same,Potency,[14],inactive
same,outcome,[16],inactive
same,outcome,[17],inactive
CC(C)[N+](C)(CCC(C(N)=O)(c1ccccc1)c1ccccc1)C(C)C,outcome,[1],inactive
same,Potency,[2],inactive
same,Potency,[3],inactive
same,Potency,[4],inactive
same,outcome,[5],inactive
same,Potency,[6],inactive
same,Potency,[7],inactive
same,outcome,[8],inactive
same,Potency,[9],inactive
same,outcome,[11],inactive
same,Potency,[13],inactive
same,Potency,[14],inactive
same,Potency,[15],inactive
same,outcome,[16],inactive
same,outcome,[17],inactive
